MITF act – MITF TRPM1 promoter activation in melanoma cells; activation, % at 12.5 µM; SK-MEL-5 TRPM1-promoter luciferase, 24 h; % of positive control, neutral wells = 0; 0.75% of 300,000 active;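 active = mean activation of at least 80% with every replicate also reaching 80%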;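 note: 0% = neutral control wells and 100% = parthenolide positive control wells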
HSF-1 act – increases HSF-1 driven luciferase reporter signal. NIH3T3-HGL HSF-1 luciferase reporter, MG132, 8 h; 100% = twice DMSO control signal. activation, % at 9 µM. 1.7% of 300,000 active. AID 504408;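 active = mean replicate activation of at least 50% with a set share of replicates each reaching 50%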;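 note: 0% = median of the neutral control wells and 100% = twice that signal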
HSF1 inh – HSF1 inhibition | activity change, negative = inhibition, % at 7.5 µM (by protocol) | 0.77% of 300,000 active | AID 2098 | NIH3T3-HGL HSE-luciferase, MG132-induced, luminescence 8 h; stronger effect = lower value;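 active = more than half of replicate wells show activity change below -50%, luminescence cut by over half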;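 note: luciferase reports HSF-1 transcriptional activity via heat shock element; 0% = median of DMSO wells and -100% = zero luminescence signal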
esBAF inh – inhibitors of esBAF chromatin remodeling in mouse ES cells | AID 602393 | Bmi1-luciferase knock-in reporter, 24 h; 100% = twice the neutral-well signal | reporter increase, % at 12.5 µM | 2% of 350,000 active; in the data active = activation above about 40%;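 note: 0% = median of the plate's neutral control wells and 100% = double that signal; a rise in the Bmi1 reporter signal indicates esBAF inhibition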
Wnt bcat act – activates Wnt/beta-catenin signaling in a reporter cell assay | activator, plate reader | activation, % at 9.35 µM | 1.2% of 300,000 active | AID 743398; in the data active = activation above about 30%, passing the limit was not always enough;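 note: 0% = neutral control wells and 100% = positive control wells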
Active calls of the source: *; ? = inconclusive; . = no result given. Shown are actives, neighbours in structure and some others; about 3.9% of the full set was active somewhere.

SMILES	MITF act	HSF-1 act	HSF1 inh	esBAF inh	Wnt bcat act
COc1ccc(S(=O)(=O)N(C)C[C@@H]2Oc3c(NC(=O)c4cnccn4)cccc3C(=O)N([C@H](C)CO)C[C@H]2C)cc1	.	.	.	-3	.
C/C=C/c1cnc2c(c1)C(=O)N([C@H](C)CO)C[C@H](C)[C@@H](CN(C)Cc1ccncc1)O2	.	.	.	-2	.
COCC(=O)N(C)C[C@@H]1Oc2cc(C#CCC(C)C)ccc2S(=O)(=O)N([C@@H](C)CO)C[C@H]1C	.	.	.	-6	.
CC(=O)c1c(C)[nH]c(C(=O)Nc2ccc(C)c(S(=O)(=O)N(C)C)c2)c1C	93*	16	13	32	10
CC(O)(c1ccccc1)c1nc(-c2cc3ccccc3o2)cs1 (stereo unspecified)	.	.	.	49*	2
Cc1cccc(-c2cc3nc4c(c(N5CCOCC5)n3n2)CCCC4)c1	30	.	.	7	7
O=C(/C=C/c1ccc(-c2ccccc2)o1)c1ccccc1	35	72*	42	.	.
O=C(N/N=C/c1ccncc1)c1cc2ccccc2cc1O	14	312*	240	26	1
COc1ccc(-c2ccc3n(c2=O)C[C@H]2[C@H](CO)[C@@H](C(=O)N(C)C)N(CC4CC4)[C@@H]32)cc1	.	.	.	1	.
O=C(/C=C/c1ccccc1)Nc1scc(-c2ccccc2)c1C(=O)O	40	30	20	.	15
Cc1cccc(/N=C/c2c(O)[nH]c3ccccc23)n1	67	42	20	74*	.
CN(C)S(=O)(=O)c1cccc(-c2nnc(-c3ccccc3)o2)c1	86*	38	30	.	0
O=C1CCCC2=C1C(c1ccc(Cl)cc1)n1c(s/c(=C\c3ccc4ccncc4c3)c1=O)=N2 (stereo unspecified)	2	?	35	.	36*
O=C(NC1CC1)C1Nc2ccc(OC(F)(F)F)cc2C2C=CCC12 (stereo unspecified)	-8	38	23	-4	39*
Cc1ccc(N2CS(=O)(=O)/C(=C/N(C)C)C2=O)cc1	68	13	10	15	49*
COC(=O)CSc1nc2cc3c(cc2cc1C#N)OCO3	79	45	31	.	.
CCCN1CCN(C(=O)c2cc(COc3ccc(F)c(F)c3)on2)CC1	12	-6	5	?	8
CCc1ccc(C(=O)Nc2cc3c(cc2Cl)OCCCO3)cc1	109*	?	20	69*	.
C[C@H]1CN([C@@H](C)CO)C(=O)c2cc(NC(=O)c3ccncc3)ccc2O[C@@H]1CN(C)S(=O)(=O)c1cccs1	.	.	.	-2	.
CCCNC(=O)C[C@@H]1CC[C@@H]2[C@H](COC[C@@H](O)CN2C(=O)Nc2ccc3c(c2)OCO3)O1	.	.	.	8	.
Cc1ccc(C(=O)Nc2cccc(O)c2)cc1S(=O)(=O)N1CCCCCC1	?	24	5	57*	20
CC1(c2ccccc2)NC(=S)N2C1NC(=S)N2c1ccccc1 (stereo unspecified)	4	10	0	.	.
OCC1(Cc2cccc(C(F)(F)F)c2)CCN(Cc2cc3ccccc3o2)CC1	-6	89*	43	.	0
COCCn1c(SCc2nc3ccccc3c(=O)[nH]2)nc2ccccc2c1=O	-7	34	5	-2	-2
Clc1ccccc1-c1nnc(-c2cccs2)o1	54	9	-1	46*	12
SMILES	MITF act	HSF-1 act	HSF1 inh	esBAF inh	Wnt bcat act
Oc1ccc(Cl)cc1CNc1cnc2ccccc2c1	.	36	16	0	2
COc1ccc(Nc2nc(-c3ccc(OC)cc3)c(CCC(=O)O)s2)cc1	-2	20	-2	-7	2
CCOC(=O)C(=O)N(Nc1ccc(C)cc1)c1ccc(C)cc1	28	43	20	.	44*
CCOC(=O)C1CCN(c2c(NCc3ccc(C(=O)Nc4ccc(C)cc4)cc3)c(=O)c2=O)CC1	4	-78	-69*	8	3
C[C@@H]1CN([C@H](C)CO)C(=O)c2cc(NC(=O)C3CCCCC3)ccc2O[C@@H]1CN(C)C(=O)Nc1cccc2ccccc12	.	.	.	-3	.
COc1ccc(S(=O)(=O)N(C)C[C@H]2Oc3ccc(NC(=O)Nc4ccccc4)cc3CC(=O)N([C@@H](C)CO)C[C@H]2C)cc1	.	.	.	2	.
Cc1ccc(NC(=O)C(=O)NCC2CCCN2S(=O)(=O)c2cccs2)cc1 (stereo unspecified)	6	1	-4	7	-1
Cc1ccc(-c2cc(C(=O)NCc3ccccn3)c3ccccc3n2)cc1C	33	39	32	48*	.
O=C(CC1SC(=NCCc2ccccc2)N(/N=C/c2cccs2)C1=O)Nc1ccc(Cl)cc1 (stereo unspecified)	5	69*	36	.	3
CC(=O)Nc1ccc(NC(=S)NC(=O)/C=C/c2ccc(Cl)cc2)cc1	5	-11	-3	.	-11
Cc1cc2cc(CN(Cc3cccs3)C(=S)NCc3ccco3)c(=O)[nH]c2cc1C	-13	63*	19	.	-1
O=C(NCCOc1ccc(Cl)cc1)c1ccc2c(c1)OCCO2	98*	.	.	39	20
C[C@@H]1CN([C@H](C)CO)C(=O)Cc2cc(NC(=O)C3CCCCC3)ccc2O[C@H]1CN(C)Cc1ccc(Oc2ccccc2)cc1	.	.	.	13	.
COCCn1c(-c2ccccc2)csc1=Nc1cccnc1	-1	11	0	.	-1
CCOC(=O)C1(Cc2ccccc2)CCCN(C(=O)C=C(C)C)C1 (stereo unspecified)	88*	19	8	60*	4
CCC(N=c1cc(-c2ccc(OC)cc2)oc2ccc(C)cc12)C(=O)O (stereo unspecified)	53	59*	32	.	47*
Cc1ccc(NC(=O)c2ccc(OC(=O)COc3cccc(Cl)c3)cc2)cc1	?	16	10	20	.
COCCNC(=O)c1cc2oc3ccccc3c2n1C	.	45	18	72*	17
Cc1cc(/C([O-])=C(/C(=S)Nc2ccccc2)[n+]2ccccc2)c(C)n1-c1ccccc1	-16	-61	-61*	5	6
CN(C)S(=O)(=O)c1cccc(NC(=O)COC(=O)/C=C/c2ccc([N+](=O)[O-])cc2)c1	-1	63*	20	.	-1
COc1ccc(-c2nnc3sc(-c4ccccn4)nn23)cc1	.	8	-6	.	.
CCN(CC)CCn1c(NC(=O)c2ccc(C(F)(F)F)cc2)nc2ccccc21	-16	.	.	16	-2
CC(=O)Nc1ccc(NC(=O)CN(c2ccccc2Cl)S(C)(=O)=O)cc1	5	16	-5	-2	40*
Cc1cc(NC(=O)C2C3C(=O)N(Cc4ccc(Cl)cc4)C(C(=O)NC(C)(C)C)C34C=CC2(C)O4)no1 (stereo unspecified)	-6	-64	-55*	-13	.
Cc1ccc(S(=O)(=O)N(C)C[C@@H]2OCCCC[C@@H](C)Oc3ccc(NC(=O)CCCN(C)C)cc3C(=O)N([C@@H](C)CO)C[C@@H]2C)cc1	.	.	.	-3	.

Bioassay records: PubChem BioAssay, Broad Institute
